Source: PubChem BioAssay (several laboratories)
HSV augment = increases HSV replication in cells | HSV replication augmentation in cells, fold increase | maximum fold increase | 0.005% of 220,000 active | AID 1956; in the data active = maximum fold increase above about 1.5; tested in PC3 cells
TNF death inh = inhibitors of TNF-alpha induced necroptosis in Jurkat FADD-/- cells; Jurkat FADD-/- TNF necroptosis rescue, ATP luminescence, 24 h; 0 = TNF only, 100 = no-TNF cells; activation (protection from cell death), % at 10 µM; 0.068% of 220,000 active; AID 463075;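 active = activation, meaning protection from cell death, of at least 50% relative to plate controls; inactive = activation below 50%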;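 note: necroptosis triggered by 40 ng/mL TNF-alpha added together with compound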
Wee1 stabilizer = inhibitors of human Wee1 degradation; P30291; HeLa Luc-Wee1K328M stability, luciferase luminescence; 100% = proteasome inhibitor MG132 effect; reporter increase, % at 5 µM; 1.2% of 220,000 active; AID 1321;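 active = activation above the mean of all tested compounds plus 3 SD, set per screening run, cut at about 8.8% in these data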;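 note: cells exposed to compound for 20 h before luminescence read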
Target sequence (P30291 whole entry K328M): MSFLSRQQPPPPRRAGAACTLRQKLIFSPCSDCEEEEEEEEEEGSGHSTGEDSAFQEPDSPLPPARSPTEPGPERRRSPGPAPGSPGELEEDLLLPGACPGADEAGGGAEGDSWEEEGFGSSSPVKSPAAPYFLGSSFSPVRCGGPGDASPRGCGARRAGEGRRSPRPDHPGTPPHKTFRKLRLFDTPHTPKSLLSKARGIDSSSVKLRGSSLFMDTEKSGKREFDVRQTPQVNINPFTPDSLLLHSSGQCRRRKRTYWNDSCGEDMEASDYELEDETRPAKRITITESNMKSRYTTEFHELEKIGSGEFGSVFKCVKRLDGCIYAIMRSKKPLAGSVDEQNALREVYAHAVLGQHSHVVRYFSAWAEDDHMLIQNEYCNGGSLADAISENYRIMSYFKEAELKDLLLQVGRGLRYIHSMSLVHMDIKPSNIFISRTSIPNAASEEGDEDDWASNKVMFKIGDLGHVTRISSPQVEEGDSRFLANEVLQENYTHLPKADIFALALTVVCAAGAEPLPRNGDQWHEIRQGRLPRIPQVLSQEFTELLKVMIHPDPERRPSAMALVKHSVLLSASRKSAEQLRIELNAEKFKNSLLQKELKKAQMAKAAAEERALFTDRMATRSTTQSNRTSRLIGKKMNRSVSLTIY
L929 necroptosis = blocks zVAD induced death of L929 cells. 0.38% of 220,000 active. L929 zVAD necroptosis rescue, ATP luminescence, 24 h; with zVAD 60 µM. viability rescue, % at 10 µM;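 active = activation, scaled between plate controls, above about 75%, limit read from the data; inactive = activation under that limit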
V-ATPase pHluor = yeast V-ATPase proton transport regulation by pHLuorin. AID 504577. S. cerevisiae, pHLuorin cytosolic pH fluorescence. response, % at 10 µM. 0.37% of 350,000 active; in the data active = response mostly above about 7.3%, no sharp cut-off; inactive = mostly below about 5.4%; note: actives read high
Wee1 stab conf = confirmation of human Wee1 degradation inhibitors; shares compounds with Wee1 stabilizer; HeLa Luc-Wee1K328M degradation, luminescence; vehicle 0%, proteasome-blocked wells 100%; activation, % at 5 µM; 4% of 1,100 active; in the data active = activation above about 8.9%
Of the large screens only hits and unclear results are named; the others gave an inactive call (follow-up assays come after a bar, where shown). Hits are enriched below; roughly 1.4% of the tested compounds scored in any of these assays.

CCOC(=O)C1=C(c2ccccc2)NC(=S)NC1c1cccc([N+](=O)[O-])c1 (stereo not drawn)	Wee1 stabilizer 12 | Wee1 stab conf inactive
CCN(CC(=O)N1CCOCC1)S(=O)(=O)c1cc(Cl)ccc1Cl	none (no result: HSV augment, TNF death inh, Wee1 stabilizer, L929 necroptosis)
COc1ccccc1C1CC(c2ccc(Br)cc2)=NN1C(=O)c1cccnc1 (stereo not drawn)	none
Cc1ccccc1-c1noc(-c2ccc(Cl)cc2)n1	none
CN(C)C(=O)c1nc2ccccc2s1	none
O=C(CSc1nnc(CNC(=O)c2ccccc2)o1)NCc1ccccc1Cl	none (no result: HSV augment, TNF death inh, Wee1 stabilizer, L929 necroptosis)
Cc1nnc(NC(=O)C2(c3ccccc3)CCOCC2)s1	none
O=S(=O)(c1ccc(SCc2ccc(Br)cc2)nc1)N1CCCCC1	none (no result: HSV augment, TNF death inh, Wee1 stabilizer, L929 necroptosis)
CN(CCOc1ccc(-c2ccn(S(=O)(=O)c3c(Cl)cccc3Cl)n2)cc1)c1ccccn1	none
O=C(c1ccc(Cl)cc1)C1CCCN(C(=O)c2csnn2)C1 (stereo not drawn)	Wee1 stabilizer 16 | Wee1 stab conf inactive
NC(=NCc1ccccc1)C(N=Nc1ccccc1)C(=O)NCc1ccccc1 (stereo not drawn)	none (no result: HSV augment, TNF death inh, Wee1 stabilizer, L929 necroptosis)
CCc1ccccc1NC(=O)CC(NCc1ccccc1)C(=O)O (stereo not drawn)	none (no result: HSV augment, TNF death inh, Wee1 stabilizer, L929 necroptosis)
CCn1cc(C(=O)OCC(=O)N2C(C)CCCC2C)c(=O)c2ccc(C)nc21 (stereo not drawn)	Wee1 stabilizer 11 | Wee1 stab conf inactive
CC(Oc1ccc(Br)cc1)C(=O)NCC1(N2CCCCC2)CCCCC1 (stereo not drawn)	none (no result: HSV augment, TNF death inh, Wee1 stabilizer, L929 necroptosis)
Cc1cc(C)n(-c2cccc(Cl)c2C#N)n1	Wee1 stabilizer 13 | Wee1 stab conf inactive
CCNC(=S)N1CCN(CC(=O)Nc2ccc(OC)cc2)CC1	Wee1 stabilizer 12 | Wee1 stab conf inactive
Cc1cc(C)n2c(Nc3ccc4c(c3)OCCO4)c(-c3ccco3)nc2n1	none (no result: V-ATPase pHluor)
COc1cc(OC)c2c(=O)cc(-c3cccnc3)oc2c1	Wee1 stabilizer 14 | Wee1 stab conf inactive
O=C(c1ccccc1Cl)N1CCSCC1	Wee1 stabilizer 20 | Wee1 stab conf inactive
N/C(=N\OC(=O)c1ccco1)c1ccc(Br)cc1	Wee1 stabilizer 15 | Wee1 stab conf inactive
Cc1ccc(CNC(=O)CCNS(=O)(=O)c2ccc3c(c2)c(=O)n(C)c(=O)n3C)cc1	none
CC(=O)Nc1cccc(/C(C)=N/NC(=O)c2cccc(S(=O)(=O)N3CCOCC3)c2)c1	Wee1 stabilizer 14 | Wee1 stab conf inactive
COc1ccc(-c2cc(=O)oc3cc(OCC(C)=O)ccc23)cc1	Wee1 stabilizer 17 | Wee1 stab conf inactive
CN(C(=O)c1ccccc1)c1nc2ccccc2s1	Wee1 stabilizer 13 | Wee1 stab conf inactive
COc1ccc(OCCn2c(=O)sc3ccccc32)cc1	Wee1 stabilizer 13 | Wee1 stab conf inactive
CCC1(C)Cc2c(sc3nnn(Cc4ccccc4Cl)c(=O)c23)CO1 (stereo not drawn)	none
CC(=O)c1ccc(OCC(=O)c2cc(C)n(-c3ccc4c(c3)OCO4)c2C)cc1	Wee1 stabilizer 15 | Wee1 stab conf inactive
CC(C)(C)c1ccc(C(=O)N2CCN(c3ccc(N4CCOCC4)nn3)CC2)cc1	none (no result: HSV augment, TNF death inh, Wee1 stabilizer, L929 necroptosis)
Cc1ccc(-c2c(C(=O)N/N=C/c3c[nH]c4ccccc34)nnn2-c2nonc2N)cc1	none (no result: HSV augment, TNF death inh, Wee1 stabilizer, L929 necroptosis)
CCN1CCCC1CNCc1ccc(OCc2ccc(Cl)nc2)c(OC)c1 (stereo not drawn)	Wee1 stabilizer 15 | Wee1 stab conf inactive
Cc1ccc(O)c(/C=N/NC(=O)CN2CCCC2)c1	none (no result: HSV augment, TNF death inh, Wee1 stabilizer, L929 necroptosis)
O=C(Nc1ccc2c(c1)CCC2)c1ccc(F)cc1	Wee1 stabilizer 17 | Wee1 stab conf inactive
Cc1ccc(/C=C/C(=O)c2ccc(O)cc2)cc1	Wee1 stabilizer 17 | Wee1 stab conf inactive
CCOC(=O)c1c(CSc2ccccc2)n(C)c2cc(Br)c(OCC(O)CNC(CO)(CO)CO)cc12 (stereo not drawn)	Wee1 stabilizer 11 | Wee1 stab conf inactive
Cc1nnc(Sc2cc(C(=O)NC3CC3)c3ccccc3n2)s1	none
CC(=O)N(Nc1ccccc1)c1ccccc1	none (no result: HSV augment, TNF death inh, Wee1 stabilizer, L929 necroptosis)
Cc1cc(C)c(C#N)c(SCC(=O)Nc2c(C)n(C)n(-c3ccccc3)c2=O)n1	none (no result: HSV augment, TNF death inh, Wee1 stabilizer, L929 necroptosis)
Cc1ccc(S(=O)OCC(=O)Nc2cc(Cl)ccc2N2CCOCC2)cc1 (stereo not drawn)	Wee1 stabilizer 16 | Wee1 stab conf inactive
CC(=O)NC1=NN(C(C)=O)C(c2ccc(C)cc2)S1 (stereo not drawn)	Wee1 stabilizer 12 | Wee1 stab conf inactive
Cc1nc(NNC(=O)c2ccc(Cl)cc2Cl)cc(-c2ccccc2)n1	Wee1 stabilizer 11 | Wee1 stab conf inactive
COc1cc(C)c(C)cc1S(=O)(=O)N1CCN(Cc2ccccc2)CC1	Wee1 stabilizer 14 | Wee1 stab conf inactive
Cc1ccnc(N2C3CCC2CC(O)(c2ccccc2)C3)n1 (stereo not drawn)	Wee1 stabilizer 12 | Wee1 stab conf inactive
C#CCN(CC=C)C(=O)CCc1nnc(COc2ccccc2)o1	Wee1 stabilizer 16 | Wee1 stab conf inactive
OC[C@@H]1CCCN1Cc1nc(-c2cccs2)no1	Wee1 stabilizer 11 | Wee1 stab conf inactive
CCC(=O)Nc1ccc(-c2cc3ccccc3oc2=O)cc1	Wee1 stabilizer 22 | Wee1 stab conf inactive
CCc1ccc(C2c3[nH]c4ccccc4c3CCN2C(=O)CNC(N)=O)cc1 (stereo not drawn)	Wee1 stabilizer 23 | Wee1 stab conf inactive
O=C(NCC1CCCN1S(=O)(=O)c1cccs1)C(=O)Nc1ccccc1Cl (stereo not drawn)	none (no result: HSV augment, TNF death inh, Wee1 stabilizer, L929 necroptosis)
c1ccc(OC2CCCCC2N2CCOCC2)cc1 (stereo not drawn)	none (no result: HSV augment, TNF death inh, Wee1 stabilizer, L929 necroptosis)
CN(Cc1ccccc1)C(=O)c1nc2ccccn2c1CNCCn1cccn1	none
CN(C)CCCN(C(=O)c1ccco1)c1nc2ccc(F)cc2s1	none
CCC(C)NCCOc1ccc(C)cc1[N+](=O)[O-] (stereo not drawn)	Wee1 stabilizer 25 | Wee1 stab conf inactive
COCCn1c(SCC(=O)NNC(=O)c2ccc(OC)c(OC)c2)nc2ccccc2c1=O	none
COc1cc(/C=N/NC(=O)c2cc(-c3cccs3)nc3ccccc23)ccc1O	Wee1 stabilizer 12 | Wee1 stab conf inactive
NS(=O)(=O)c1ccc(CCNC(=O)c2cc(-c3cccs3)nc3ccccc23)cc1	Wee1 stabilizer 12 | Wee1 stab conf inactive
CCN(CC)c1ccc(NC(=O)c2cnccn2)cc1S(=O)(=O)Nc1ccc(OC)cc1	Wee1 stabilizer 12 | Wee1 stab conf inactive
COc1ccc(-n2nc(C(=O)NCC(=O)NCc3ccc(F)cc3)c3ccccc3c2=O)cc1OC	none (no result: HSV augment, TNF death inh, Wee1 stabilizer, L929 necroptosis)
O=C(CSc1nc(-c2ccco2)cc(C(F)(F)F)n1)N1CCSCC1	Wee1 stabilizer 12 | Wee1 stab conf inactive
CCc1nnc(NC(=O)c2ccc(S(=O)(=O)N(CCOC)CCOC)cc2)o1	none
CCSc1nnc(NC(=O)C2CCN(C(=O)c3ccc(F)cc3)CC2)s1	none (no result: HSV augment, TNF death inh, Wee1 stabilizer, L929 necroptosis)
